Assay results from PubChem BioAssay (Tox21).
“And” between values parts separate entries of the source, which are not always exact repeats. Equal values may be shown once. Inconclusive results are not listed. Where a structure was tested more than once in an assay, its records may differ in their call. The source made the active and inactive calls. Unless noted, the call rests on the fitted dose curve; in most records, active means well fitted curve in the direction sought with a large enough effect in the repeat runs; inconclusive means weak or mixed curves; inactive means no such curve, though single readings can be large; an effect the other way counts as inactive or inconclusive.

What was measured:
[1] = Caspase-3/7 induction in HepG2 cells by small molecules, qHTS cell viability counter screen (AID 1346981); further: nearly all actives have a fitted effect of over 30% in size; further: potency means the concentration at half of the fitted maximal effect
Method in brief: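 Steps: seed 2,000 HepG2 cells per well; incubate 5 hr at 37 C; pin-add compounds in DMSO; incubate 16 hr; add CellTiter-Fluor; after 1 hr at 37 C and 5% CO2, read fluorescence.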

[2] = molecular target: Acetylcholinesterase (Homo sapiens) (UniProt P22303); assay: Acetylcholinesterase (AChE) small molecule antagonists: colormetric cell-based qHTS assay (AID 1347395; calls by dose curve; further: nearly all actives have a fitted effect of over 30% in size; further: potency means the concentration at half of the fitted maximal effect)
Chain of Acetylcholinesterase (Homo sapiens) (P22303 whole entry, looked up): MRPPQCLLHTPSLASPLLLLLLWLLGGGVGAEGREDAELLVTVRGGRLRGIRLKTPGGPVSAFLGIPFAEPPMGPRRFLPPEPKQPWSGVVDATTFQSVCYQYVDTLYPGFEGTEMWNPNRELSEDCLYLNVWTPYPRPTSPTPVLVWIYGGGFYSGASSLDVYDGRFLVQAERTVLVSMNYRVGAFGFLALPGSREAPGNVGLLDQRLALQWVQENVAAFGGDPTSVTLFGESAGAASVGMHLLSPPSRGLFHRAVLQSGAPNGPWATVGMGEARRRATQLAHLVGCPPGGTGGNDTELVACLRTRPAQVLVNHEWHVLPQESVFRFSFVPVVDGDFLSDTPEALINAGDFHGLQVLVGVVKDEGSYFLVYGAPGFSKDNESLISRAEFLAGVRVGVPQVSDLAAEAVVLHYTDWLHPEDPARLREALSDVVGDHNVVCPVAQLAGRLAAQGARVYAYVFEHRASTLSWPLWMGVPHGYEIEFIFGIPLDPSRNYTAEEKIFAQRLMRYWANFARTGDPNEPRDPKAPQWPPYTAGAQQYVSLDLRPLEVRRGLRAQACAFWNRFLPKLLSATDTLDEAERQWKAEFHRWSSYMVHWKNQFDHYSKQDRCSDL
Method in brief: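 SH-SY5Y cells; cpd 30 min 37 C; + DTNB/acetylthiocholine, 90 min 37 C; colorimetric thiocholine read; qHTS.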

[3] = molecular target: Acetylcholinesterase (Homo sapiens) (UniProt P22303); assay: Acetylcholinesterase (AChE) small molecule antagonists: fluorescence cell-based qHTS assay (AID 1347398; calls by dose curve; further: on the % scale 0 is the no-effect control and ±100 the full control effect; nearly all actives have a fitted effect of over 50% in size); conditions: Potency: AChE activity
Method in brief: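 Read-out is Thiolite Green fluorescence at Ex/Em = 490/520 nm, formed by reaction with thiocholine released when cellular AChE in SH-SY5Y cells hydrolyzes acetylthiocholine. Compounds were preincubated 30 min at 37 C before substrate.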

[4] = molecular target: Acetylcholinesterase (Homo sapiens) (UniProt P22303); assay: Acetylcholinesterase (AChE) small molecule antagonists: enzyme-based qHTS assay with human liver microsomes (AID 1347399; calls by dose curve; further: on the % scale 0 is the no-effect control and ±100 the full control effect; nearly all actives have a fitted effect of over 60% in size); conditions: Potency: qHTS inhibition
Method in brief: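 Recombinant human AChE (50 mU/mL in the enzyme mix) and human liver microsomes (0.25 mg/mL final) were preincubated with compound and NADPH (0.25 mg/mL final) for 30 min at 37 C. Acetylthiocholine/DTNB was then added; thiocholine was read colorimetrically after 10 min at room temperature.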

[5] = molecular target: Cytochrome P450 2D6 (Homo sapiens) (UniProt P10635); assay: Cytochrome P450 Family 2 Subfamily D Member 6 (CYP2D6) small molecule antagonists: luciferase reporter qHTS assay (AID 1671196); further: nearly all actives have a fitted effect of over 50% in size; further: potency means the concentration at half of the fitted maximal effect
Chain of Cytochrome P450 2D6 (Homo sapiens) (P10635 whole entry, looked up): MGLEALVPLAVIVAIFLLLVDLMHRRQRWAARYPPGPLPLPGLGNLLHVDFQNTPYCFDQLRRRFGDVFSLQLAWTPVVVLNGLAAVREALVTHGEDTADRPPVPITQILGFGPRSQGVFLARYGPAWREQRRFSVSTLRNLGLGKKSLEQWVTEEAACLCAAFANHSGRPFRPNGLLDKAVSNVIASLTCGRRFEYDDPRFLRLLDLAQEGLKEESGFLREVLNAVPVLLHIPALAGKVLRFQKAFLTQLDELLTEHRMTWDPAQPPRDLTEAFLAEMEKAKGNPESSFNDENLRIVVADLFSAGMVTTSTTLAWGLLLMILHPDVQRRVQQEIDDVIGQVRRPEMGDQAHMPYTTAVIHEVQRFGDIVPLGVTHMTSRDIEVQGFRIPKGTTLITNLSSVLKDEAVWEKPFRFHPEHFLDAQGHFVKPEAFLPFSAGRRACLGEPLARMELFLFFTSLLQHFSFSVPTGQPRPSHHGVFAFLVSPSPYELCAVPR
Method in brief: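 P450-Glo format: CYP2D6 converts a proluciferin substrate to luciferin in an NADPH-driven reaction lasting 1 h at room temperature. Light output, proportional to CYP2D6 activity, reflects interference by test chemicals.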

[6] = molecular target: Cytochrome P450 2C19 (Homo sapiens) (UniProt P33261); assay: Cytochrome P450 Family 2 Subfamily C Member 19 (CYP2C19) small molecule antagonists: luciferase reporter qHTS assay (AID 1671197); further: nearly all actives have a fitted effect of over 65% in size; further: potency means the concentration at half of the fitted maximal effect
Chain of Cytochrome P450 2C19 (Homo sapiens) (P33261 whole entry, looked up): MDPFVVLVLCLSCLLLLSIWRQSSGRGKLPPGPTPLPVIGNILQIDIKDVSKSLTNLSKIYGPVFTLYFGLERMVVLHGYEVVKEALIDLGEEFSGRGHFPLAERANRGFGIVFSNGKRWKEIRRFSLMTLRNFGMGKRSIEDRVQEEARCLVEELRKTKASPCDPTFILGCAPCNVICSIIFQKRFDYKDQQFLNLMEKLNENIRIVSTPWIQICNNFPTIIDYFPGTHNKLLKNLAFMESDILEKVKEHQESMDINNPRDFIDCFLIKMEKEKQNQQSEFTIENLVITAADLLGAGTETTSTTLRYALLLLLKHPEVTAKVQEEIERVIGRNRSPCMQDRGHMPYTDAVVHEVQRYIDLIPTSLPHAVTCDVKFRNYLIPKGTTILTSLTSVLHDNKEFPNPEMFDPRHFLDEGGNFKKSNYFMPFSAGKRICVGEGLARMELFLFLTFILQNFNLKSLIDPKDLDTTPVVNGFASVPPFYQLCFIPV
Method in brief: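 Quantitative high-throughput screen of the Tox21 library using CYP2C19 with proluciferin substrate. Reaction: NADPH regeneration, 37C, 1 h, after 10 min compound preincubation at room temperature. Readout: luminescence.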

[7] = molecular target: Cytochrome P450 2C9 (Homo sapiens) (UniProt P11712); assay: Cytochrome P450 Family 2 Subfamily C Member 9 (CYP2C9) small molecule antagonists: luciferase reporter qHTS assay (AID 1671198); further: nearly all actives have a fitted effect of over 50% in size; further: potency means the concentration at half of the fitted maximal effect
Chain of Cytochrome P450 2C9 (Homo sapiens) (P11712 whole entry, looked up): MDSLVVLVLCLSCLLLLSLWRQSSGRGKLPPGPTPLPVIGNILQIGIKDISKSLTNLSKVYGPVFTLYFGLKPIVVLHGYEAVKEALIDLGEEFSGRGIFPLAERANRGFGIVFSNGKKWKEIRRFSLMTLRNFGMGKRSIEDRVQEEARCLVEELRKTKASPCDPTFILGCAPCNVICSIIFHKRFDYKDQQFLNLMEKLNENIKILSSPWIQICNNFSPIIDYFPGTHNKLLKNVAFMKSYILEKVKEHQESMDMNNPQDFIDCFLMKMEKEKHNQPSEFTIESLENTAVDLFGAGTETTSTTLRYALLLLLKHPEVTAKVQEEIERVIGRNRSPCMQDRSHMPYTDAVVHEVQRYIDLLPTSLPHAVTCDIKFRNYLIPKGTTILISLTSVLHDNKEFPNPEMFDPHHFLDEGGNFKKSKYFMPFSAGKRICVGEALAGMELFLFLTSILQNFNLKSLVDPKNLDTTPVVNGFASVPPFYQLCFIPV
Method in brief: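 Enzyme-substrate mix preincubated with compound 10 min at room temperature; reaction started with NADPH regeneration solution, 1 h 37C. Luminescent luciferin product read after 20 min detection reagent.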

[8] = molecular target: Voltage-gated inwardly rectifying potassium channel KCNH2 (Homo sapiens) (UniProt Q12809); assay: Human Ether-a-go-go-Related Gene (hERG) channel small molecule antagonists: fluorescence cell-based qHTS assay (AID 1671200);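 further: hERG-expressing U2OS cells given a thallium stimulus after FluxOR II dye loading; series mostly up to about 77 µM; on the % scale 0 is the no-effect control and ±100 the full control effect; nearly all actives have a fitted effect of over 50% in size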
Chain of Voltage-gated inwardly rectifying potassium channel KCNH2 (Homo sapiens) (Q12809 whole entry, looked up): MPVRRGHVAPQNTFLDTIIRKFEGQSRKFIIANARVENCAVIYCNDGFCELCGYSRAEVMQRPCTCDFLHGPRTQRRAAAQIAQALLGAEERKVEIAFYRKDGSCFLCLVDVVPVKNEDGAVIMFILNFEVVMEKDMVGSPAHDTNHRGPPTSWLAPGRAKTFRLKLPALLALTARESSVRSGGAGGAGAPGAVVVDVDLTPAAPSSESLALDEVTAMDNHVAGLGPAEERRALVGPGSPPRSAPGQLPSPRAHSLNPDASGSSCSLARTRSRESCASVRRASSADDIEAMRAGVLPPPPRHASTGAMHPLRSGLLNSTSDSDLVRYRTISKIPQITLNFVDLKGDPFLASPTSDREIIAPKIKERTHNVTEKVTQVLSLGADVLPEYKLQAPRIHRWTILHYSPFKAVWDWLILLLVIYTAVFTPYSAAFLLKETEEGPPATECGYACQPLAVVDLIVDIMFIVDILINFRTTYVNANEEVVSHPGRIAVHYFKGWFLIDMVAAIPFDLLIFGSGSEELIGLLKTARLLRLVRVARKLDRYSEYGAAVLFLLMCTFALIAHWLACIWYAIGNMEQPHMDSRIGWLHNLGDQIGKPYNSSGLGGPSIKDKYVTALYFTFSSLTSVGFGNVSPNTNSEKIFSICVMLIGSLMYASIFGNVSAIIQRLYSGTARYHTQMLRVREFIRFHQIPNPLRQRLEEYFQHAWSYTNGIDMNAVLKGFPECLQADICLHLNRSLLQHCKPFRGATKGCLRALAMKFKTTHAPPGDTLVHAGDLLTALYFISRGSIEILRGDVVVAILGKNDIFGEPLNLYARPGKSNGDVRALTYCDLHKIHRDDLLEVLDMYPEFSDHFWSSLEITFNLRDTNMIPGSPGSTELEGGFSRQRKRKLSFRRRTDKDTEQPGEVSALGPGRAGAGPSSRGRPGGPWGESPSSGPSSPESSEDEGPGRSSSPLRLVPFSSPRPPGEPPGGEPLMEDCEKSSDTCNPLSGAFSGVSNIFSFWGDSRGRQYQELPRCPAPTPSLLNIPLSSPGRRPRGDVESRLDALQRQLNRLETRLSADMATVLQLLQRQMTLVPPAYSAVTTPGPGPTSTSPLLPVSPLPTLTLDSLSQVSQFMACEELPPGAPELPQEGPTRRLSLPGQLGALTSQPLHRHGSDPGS
Method in brief: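 Read-out: thallium influx as a surrogate for potassium, tracked as fluorescence (480 nm ex/540 nm em) every second for 2 min after Stimulus Buffer addition in dye-loaded hERG-U2OS cells.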

[9] = molecular target: Cytochrome P450 3A4 (Homo sapiens) (UniProt P08684); assay: Cytochrome P450 Family 3 Subfamily A Member 4 (CYP3A4) small molecule antagonists: luciferase reporter qHTS assay (AID 1671201); further: nearly all actives have a fitted effect of over 50% in size; further: potency means the concentration at half of the fitted maximal effect
Chain of Cytochrome P450 3A4 (Homo sapiens) (P08684 whole entry, looked up): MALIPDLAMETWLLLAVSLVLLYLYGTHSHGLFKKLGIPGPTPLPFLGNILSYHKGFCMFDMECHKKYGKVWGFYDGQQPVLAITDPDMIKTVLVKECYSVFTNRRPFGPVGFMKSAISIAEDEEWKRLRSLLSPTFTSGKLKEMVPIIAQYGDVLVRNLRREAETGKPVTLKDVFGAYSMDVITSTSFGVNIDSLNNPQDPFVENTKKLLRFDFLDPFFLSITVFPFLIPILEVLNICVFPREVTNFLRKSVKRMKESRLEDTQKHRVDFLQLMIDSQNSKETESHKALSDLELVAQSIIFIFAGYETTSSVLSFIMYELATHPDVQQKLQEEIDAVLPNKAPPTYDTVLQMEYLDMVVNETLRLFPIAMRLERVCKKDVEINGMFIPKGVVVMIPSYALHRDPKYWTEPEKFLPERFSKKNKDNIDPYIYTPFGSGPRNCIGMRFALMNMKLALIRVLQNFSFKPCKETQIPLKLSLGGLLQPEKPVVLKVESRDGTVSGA
Method in brief: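 Luminescent readout (RLU) proportional to CYP3A4 activity, from luciferin generated off a proluciferin substrate. Enzyme–substrate mix plus compound 10 min at room temp, NADPH regeneration 1 h, detection reagent 20 min.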

[10] = molecular target: Acetylcholinesterase (Homo sapiens) (UniProt P22303); assay: Acetylcholinesterase (AChE) small molecule antagonists: enzyme-based qHTS assay (AID 1347397; calls by dose curve; further: on the % scale 0 is the no-effect control and ±100 the full control effect; nearly all actives have a fitted effect of over 55% in size); conditions: Potency: AChE enzyme activity inhibition
Method in brief: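 rhAChE 50 mU/mL (dispensed) + cpd or DMSO, 30 min RT; add DTNB/acetylthiocholine cocktail, 10 min RT; colorimetric thiocholine readout. qHTS, 1536-well format.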

[11] = molecular target: Cytochrome P450 1A2 (Homo sapiens) (UniProt P05177); assay: Cytochrome P450 Family 1 Subfamily A Member 2 (CYP1A2) small molecule antagonists: luciferase reporter qHTS assay (AID 1671199); further: nearly all actives have a fitted effect of over 50% in size; further: potency means the concentration at half of the fitted maximal effect
Chain of Cytochrome P450 1A2 (Homo sapiens) (P05177 whole entry, looked up): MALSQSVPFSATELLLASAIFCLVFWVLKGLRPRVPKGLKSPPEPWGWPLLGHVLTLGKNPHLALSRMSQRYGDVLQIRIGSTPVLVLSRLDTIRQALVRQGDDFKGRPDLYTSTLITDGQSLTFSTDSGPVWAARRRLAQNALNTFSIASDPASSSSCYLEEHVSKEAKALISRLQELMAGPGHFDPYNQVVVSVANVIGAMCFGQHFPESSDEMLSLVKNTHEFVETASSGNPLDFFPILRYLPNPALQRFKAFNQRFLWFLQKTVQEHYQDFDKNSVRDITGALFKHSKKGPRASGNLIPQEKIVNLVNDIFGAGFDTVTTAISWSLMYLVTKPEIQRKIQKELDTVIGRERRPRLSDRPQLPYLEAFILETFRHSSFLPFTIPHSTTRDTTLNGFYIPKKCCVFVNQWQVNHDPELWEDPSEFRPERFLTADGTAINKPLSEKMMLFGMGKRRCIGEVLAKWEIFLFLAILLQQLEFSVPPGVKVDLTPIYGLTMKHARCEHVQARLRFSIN
Method in brief: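 Inhibition of CYP1A2 conversion of proluciferin to luciferin, detected by luminescence. Reaction run 1 h at room temperature with NADPH regeneration after brief compound preincubation.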

[12] = molecular target: Nuclear receptor subfamily 1 group I member 2 (Rattus norvegicus) (UniProt Q9R1A7); assay: Rat pregnane X receptor (rPXR) activation by small molecules, qHTS assay (AID 1346983); conditions: rPXR luciferase reporter cells, One-Glo luminescence, 24 h; stronger effect = higher value; further: on the % scale 0 is the no-effect control and ±100 the full control effect; nearly all actives have a fitted effect of over 20% in size
Method in brief: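 Luminescent readout (One-Glo luciferase, 30 min room temperature) followed 24 hr compound treatment at 37 C of rPXR cells plated 2,000 per well and preincubated 5hr; qHTS format with compounds delivered in DMSO.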

[13] = molecular target: Nuclear receptor subfamily 1 group I member 2 (Homo sapiens) (UniProt O75469); assay: Human pregnane X receptor (PXR) small molecule agonists, qHTS assay (AID 1346982); further: potency means the concentration at half of the fitted maximal effect; nearly all actives have a fitted effect of over 35% in size
Chain of Nuclear receptor subfamily 1 group I member 2 (Homo sapiens) (O75469 whole entry, looked up): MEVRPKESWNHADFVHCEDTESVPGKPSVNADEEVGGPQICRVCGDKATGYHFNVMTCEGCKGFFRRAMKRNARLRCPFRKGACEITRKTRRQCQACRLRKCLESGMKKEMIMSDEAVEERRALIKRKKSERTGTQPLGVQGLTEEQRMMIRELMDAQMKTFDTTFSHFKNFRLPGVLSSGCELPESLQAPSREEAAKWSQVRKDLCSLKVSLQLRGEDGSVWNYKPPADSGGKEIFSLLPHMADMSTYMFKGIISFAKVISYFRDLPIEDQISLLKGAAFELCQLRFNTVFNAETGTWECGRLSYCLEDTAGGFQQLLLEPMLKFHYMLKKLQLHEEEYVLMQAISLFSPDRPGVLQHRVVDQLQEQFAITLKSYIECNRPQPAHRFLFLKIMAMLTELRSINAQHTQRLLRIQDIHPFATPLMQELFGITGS
Method in brief: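 Agonist mode qHTS: PXR-Luc HepG2 cells plated 5 hr before DMSO-dissolved compounds were pinned in, cultured 24 hr at 37 C, 5% CO2; ONE-Glo luminescence readout.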

O=S(=O)(c1ccc(Cl)cc1)c1cc(Cl)c(Cl)cc1Cl
active: Potency [6] 251 nM and 252 nM | Potency [7] 28.3 µM
inactive: Potency [1] | Potency [2] | Potency [3] | Potency [4] | Potency [5] | Potency [8] | Potency [9]

O=S(=O)(c1ccc(O)cc1)c1ccc(O)cc1
active: Potency [6] 17.9 µM and 22.4 µM
inactive: Potency [1] | Potency [2] | Potency [10] | Potency [3] | Potency [4] | Potency [7] | Potency [11] | Potency [8] | Potency [9]

CCOP(=S)(OCC)SCCSCC
active: Potency [6] 3.67 µM and 1.07 µM | Potency [7] 32.7 µM and 15.1 µM | Potency [11] 26 µM and 7.57 µM | Potency [9] 4.12 µM and 3.8 µM
inactive: Potency [1] | Potency [10] | Potency [3] | Potency [4] | Potency [8]
20.6 µM (active) and inactive: Potency [5]

NCC(O)c1ccc(O)cc1 (centres undefined)
inactive: Potency [1] | Potency [5] | Potency [6] | Potency [7] | Potency [11] | Potency [8] | Potency [9]

CCCCCCCCCCCC#N
inactive: Potency [1] | Potency [2] | Potency [10] | Potency [3] | Potency [4] | Potency [5] | Potency [7] | Potency [11] | Potency [8] | Potency [9]
18 µM (active) and inactive: Potency [6]

CC(NC(C)(C)C)C(=O)c1cccc(Cl)c1 (centres undefined)
inactive: Potency [1] | max activation [12] -1.59% | Potency [7] | Potency [11] | Potency [9]

ClCCBr
inactive: Potency [1] | Potency [2] | Potency [10] | Potency [3] | Potency [4] | Potency [7] | Potency [11] | Potency [8] | Potency [9]
35.5 µM (active) and inactive: Potency [5]
79.4 µM (active) and inactive: Potency [6]

CC(C)OC(=O)Nc1ccccc1
active: Potency [6] 40 µM | Potency [11] 28.3 µM and 39.9 µM
inactive: Potency [1] | Potency [2] | Potency [3] | Potency [4] | Potency [5] | Potency [8] | Potency [9]

O=c1[nH]c2ccccc2c(=O)o1
inactive: Potency [1] | Potency [2] | Potency [3] | Potency [4] | Potency [5] | Potency [6] | Potency [7] | Potency [8] | Potency [9]
inactive and 35.6 µM (active): Potency [11]

c1ccc(-c2ccccc2)cc1
inactive: Potency [1] | Potency [2] | Potency [10] | Potency [4] | Potency [5] | Potency [6] | Potency [7] | Potency [11] | Potency [8] | Potency [9]

C1CC2OC2CC1C1CO1 (centres undefined)
active: Potency [6] 69.7 µM
inactive: Potency [1] | Potency [2] | Potency [10] | Potency [3] | Potency [4] | Potency [5] | Potency [7] | Potency [11] | Potency [8] | Potency [9]

O=C1CCCN1
7.17 µM (active) and inactive: Potency [9]
8.05 µM (active) and inactive: Potency [6]
inactive: Potency [1] | Potency [2] | Potency [4] | Potency [5] | Potency [7] | Potency [11] | Potency [8]

COCCl
inactive: Potency [2] | Potency [10] | Potency [4] | Potency [5] | Potency [7] | Potency [8] | Potency [9]
active: Potency [6] 33 µM and 22.6 µM | Potency [11] 20.1 µM
35.7 µM (active) and inactive: Potency [1]

CN(C)N=O
inactive: Potency [1] | Potency [2] | Potency [10] | Potency [4] | Potency [5] | Potency [6] | Potency [7] | Potency [11] | Potency [8] | Potency [9]

Cn1cc(-c2ccccc2)c(=O)c(-c2cccc(C(F)(F)F)c2)c1
inactive: Potency [2] | Potency [10] | Potency [3] | Potency [4] | Potency [8]
active: Potency [13] 29.9 µM and 17.2 µM | Potency [6] 1.95 µM and 2.83 µM | Potency [7] 34.7 µM and 31.7 µM | Potency [11] 19.5 µM and 17.8 µM | Potency [9] 12.3 µM and 12.6 µM

C=CCO
inactive: Potency [1] | Potency [2] | Potency [10] | Potency [3] | Potency [4] | Potency [5] | Potency [6] | Potency [7] | Potency [11] | Potency [8] | Potency [9]

NCCc1ccc(O)cc1
inactive: Potency [1] | Potency [10] | Potency [3] | Potency [4] | Potency [8]
49.9 µM (active) and inactive: Potency [6]
active: Potency [5] 25 µM and 7.76 µM
39.6 µM (active) and inactive: Potency [11]
62.8 µM (active) and inactive: Potency [2]

c1ccc2c(c1)oc1ccccc12
inactive and 10 µM (active): Potency [11]
36.1 µM (active) and inactive: Potency [7]
inactive: Potency [1] | Potency [2] | Potency [10] | Potency [4] | Potency [5] | Potency [9]
active: Potency [6] 40.5 µM

c1ccc2c(c1)Oc1ccccc1O2
inactive: Potency [1] | Potency [2] | Potency [10] | Potency [4] | Potency [5] | Potency [6] | Potency [7] | Potency [8] | Potency [9]

O=Cc1cccc(Oc2ccccc2)c1
inactive: Potency [1] | Potency [2] | Potency [3] | Potency [4] | Potency [5] | Potency [8] | Potency [9]
active: Potency [6] 16 µM and 71 µM | Potency [7] 40.2 µM
35.9 µM (active) and inactive: Potency [11]

CC(C)(C)C(O)(CCc1ccc(Cl)cc1)Cn1cncn1 (centres undefined)
inactive: Potency [1] | Potency [2] | Potency [4] | Potency [8]
active: Potency [5] 28.6 µM and 35.6 µM | Potency [6] 640 nM and 448 nM | Potency [7] 3.21 µM and 3.56 µM | Potency [11] 32.1 µM and 28.3 µM | Potency [9] 114 nM and 200 nM

ClCc1cccnc1
69.8 µM (active) and inactive: Potency [6]
62.2 µM (active) and inactive: Potency [11]
inactive: Potency [1] | Potency [2] | Potency [10] | Potency [4] | Potency [5] | Potency [7] | Potency [8] | Potency [9]

CCCC1COC(Cn2cncn2)(c2ccc(Cl)cc2Cl)O1 (centres undefined)
active: Potency [13] 31.2 µM and 9.69 µM | Potency [5] 32.3 µM and 35.6 µM | Potency [6] 456 nM and 356 nM | Potency [7] 2.04 µM and 2.24 µM | Potency [11] 20.4 µM and 31.7 µM | Potency [9] 51.2 nM and 56.4 nM
inactive: Potency [2] | Potency [10] | Potency [4] | Potency [8]
